The target in this experiment is RUNX1 (UniProt Q01196). Nature of the experiment: TF binding intensity (PBM fluorescence), negative control probe (arbitrary fluorescence units); higher = stronger binding. The method, then:
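gcPBM negative-control 36-bp genomic probes lacking TF binding sites. Each was incubated with recombinant human ETS1 or RUNX1 alone and detected by antibody fluorescence. Values are medians over replicate spots (4 spots for the ETS1-RUNX1 arrays, 3 for the ETS1-ETS1 array). The probes sit in constant array flanks that are not printed.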
RUNX1, sequence (Q01196 whole entry): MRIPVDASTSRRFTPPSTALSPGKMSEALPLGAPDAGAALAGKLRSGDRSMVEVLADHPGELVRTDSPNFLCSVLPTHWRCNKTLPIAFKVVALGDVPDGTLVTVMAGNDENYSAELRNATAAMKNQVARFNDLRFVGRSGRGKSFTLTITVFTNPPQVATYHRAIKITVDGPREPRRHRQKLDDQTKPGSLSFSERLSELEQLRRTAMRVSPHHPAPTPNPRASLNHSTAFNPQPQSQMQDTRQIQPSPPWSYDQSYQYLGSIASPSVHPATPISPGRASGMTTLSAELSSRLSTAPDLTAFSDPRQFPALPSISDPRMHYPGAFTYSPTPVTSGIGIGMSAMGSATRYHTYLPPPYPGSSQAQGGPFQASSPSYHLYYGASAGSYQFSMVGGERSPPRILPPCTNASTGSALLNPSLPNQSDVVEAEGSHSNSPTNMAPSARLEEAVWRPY
Take “GAAGGGGTTTCAGGACGGAAGCAAACACATATTCAA (protein concentration 2 nM)”: the TF binding intensity is 912. With “GTCCCGCCTTCTCCGCTTCCGCCACCTCCTACTTAG (protein concentration 2 nM)”, the TF binding intensity was 1160. With “AGGAGGAGATGGGACAGGAAGGAATAGATGGGAGCA (protein concentration 2 nM)” the figure was 1720. With “CTGCTCGGCCAGGTCCGGAAAGAGAGAACGGGCTGG (protein concentration 2 nM)” the figure was 859; with “AATTCTGGGGAGCGAAGGAAATTGGCTTTCGAGGCG (protein concentration 2 nM)”, 1200. In the case of “ATGTGTGTGTTTTTCCTTCCGGTTGCTGTGAGGTGA (protein concentration 2 nM)” it was 919. Sequence “ATCAAGGCGCGGCGGCGGAAAAATGTGAAATGGCTT (protein concentration 2 nM)” yielded a TF binding intensity of 920. With “CTCCCTTGCTCACAACTTCCTCTTGCTGTCTGCTTC (protein concentration 2 nM)” the figure was 1170. In the case of “GCAGTCAGCCCTTCCCTTCCTGTCCGTCAACTCCGG (protein concentration 2 nM)” it was 875; in that of “GGCCAGAGGAGGGCGCGGAAGTGTTGCCTGGGTGAG (protein concentration 2 nM)”, 917; in that of “ACAGCTGAATTCTCACTTCCTTCGTCTCTGAGCCTG (protein concentration 2 nM)”, 874.

Turning to “CCCTGCAGCGCGTCCTTTCCGGCCCGCCCCATGCAC (protein concentration 2 nM)”, the TF binding intensity was found to be 922.

The sequence “CTCACACCCAGTCCCAGGAAGCGAGCCCCACGTCGC (protein concentration 2 nM)” had a TF binding intensity of 894.

“TCCAGGGCCACCCCATTTCCTGCCCTCAGCACTTCG (protein concentration 2 nM)” returned a TF binding intensity of 929. With “TCTCCGCGCATTTTATTTCCGGTTCTGAGGACGCCG (protein concentration 2 nM)” the figure was 1040.

As to “ACAGTTGCTCCGTCTCTTCCTGTGTCTGGCTTTATT (protein concentration 2 nM)”, the TF binding intensity stood at 876. In the case of “GGGAGAGATGGGGCGCGGAAGGAACGAGGCGGGACG (protein concentration 2 nM)” it was 1350.

Turning to “CAACGTTCTTCTGTTCTTCCGTCTGTCGACCGAACT (protein concentration 2 nM)”, the TF binding intensity is 945.

As to “ATTTCTGTGCAGTCACTTCCTCTTCTTAGGTCATAG (protein concentration 2 nM)”, the TF binding intensity is 1010. With “TCTCGCCCCTCATCCCGGAAAGGAAGACTCTGAATG (protein concentration 2 nM)” the figure was 891; with “CCTTTTTCGCCTCCTTTTCCTGCCCCAAGACTAGAG (protein concentration 2 nM)”, 1290. In the case of “CCATGATGTTTGTGATTTCCGGCAGATGATGAGTAA (protein concentration 2 nM)” it was 970; in that of “GTGTTTTGCAGCGAAAGGAAATCTCGCTCTTCGGAA (protein concentration 2 nM)”, 882. In turn, “CTGATTCACTGCCCTCTTCCGCTCTGAGGCGTCGCC (protein concentration 2 nM)” had a TF binding intensity of 1030. In the case of “GGGCCTGCGCGCGCACTTCCGCTCTCCCCTCCGGCT (protein concentration 2 nM)” it was 759; in that of “GAAAAACAGACAGACAGGAAGAGAGAGAGACAGACA (protein concentration 2 nM)”, 903.

Take “GTTCCAGAAACGTCACATCCGGCGCCCGCTCCGCCC (protein concentration 2 nM)”: the TF binding intensity was 890. For the sequence “TCCCTGCTGGTCCTGGTTCCGGCACACCAGGCCCTC (protein concentration 2 nM)”, the TF binding intensity was 864. Sequence “CAGGCTCGACACGGGCGGAACAAACGGGCTCCACTA (protein concentration 2 nM)” displayed a TF binding intensity of 769. With “TTGCCCGTCACTTGAGTTCCGCCTCCTCTGCTCCTC (protein concentration 2 nM)” the figure was 922; with “TGGGCGGGGAGAGGACGGAAGGAGTAGGCTTCGGGA (protein concentration 2 nM)”, 1020. With “TCTGAAGGAGCCGGGCGGAAAGAAGCCGAGGCGCGC (protein concentration 2 nM)” the figure was 798; with “TCTGGACGATGCAGTTTTCCGGTATACGCGACGCTA (protein concentration 2 nM)”, 727. In the case of “CTCAGCGGCCGAACCCGGAAGTTCGGGGCCGAGTTC (protein concentration 2 nM)” it was 901; in that of “ACGGCAAGTAAAGTGTTTCCGGCTCAGGTGTCATGG (protein concentration 2 nM)”, 852.
